Test results from the supplement of paper PMC6555819.

Columns and labels:
Assay in all cases: PBM binding z-score (relative to random genomic background probes); higher = stronger binding; sequences stand for … in GC…GCGATTGACAGCGTAGAATGAAGG
[1] = system: PPARg:RXRa DBDmut IVT, anti-RXR (DBD mutation: RXRa K156A/R161A, NR concentration 270 nM, RXRa partner concentration 90 nM)
Procedure, shortened: (§1)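 Random background probes are the reference for binding z-scores. These scores derive from regression-normalized fluorescence on custom Agilent 4×180K protein-binding microarrays incubated 1 h with ligand-free nuclear receptor dimers. Binding was detected with antibodies against each partner (one per run).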

[2] = system: PPARg:RXRa IVT, anti-PPARg (NR concentration 270 nM, RXRa partner concentration 90 nM)
Procedure, shortened: as §1

[3] = system: PPARg DBDmut:RXRa IVT, anti-PPARg (DBD mutation: PPARg1 K132A/R137A, NR concentration 270 nM, RXRa partner concentration 90 nM)
Procedure, shortened: as §1

[4] = system: PPARg DBDmut IVT, anti-PPARg (DBD mutation: PPARg1 K132A/R137A, NR concentration 270 nM)
Procedure, shortened: as §1

[5] = system: PPARg homodimer (NR concentration 180 nM)
Procedure, shortened: as §1

[6] = system: PXR:RXRa (NR concentration 270 nM, RXRa partner concentration 90 nM)
Procedure, shortened: as §1

[7] = system: PXR homodimer (NR concentration 270 nM)
Procedure, shortened: as §1

[8] = system: RARa:RXR (NR concentration 270 nM, RXRa partner concentration 90 nM)
Procedure, shortened: as §1

[9] = system: RARa homodimer (NR concentration 270 nM)
Procedure, shortened: as §1

[10] = system: RARb:RXRa (NR concentration 270 nM, RXRa partner concentration 90 nM)
Procedure, shortened: as §1

[11] = system: RARb homodimer (NR concentration 270 nM)
Procedure, shortened: as §1

[12] = system: RARg:RXRa (NR concentration 270 nM, RXRa partner concentration 90 nM)
Procedure, shortened: as §1

[13] = system: RARg homodimer (NR concentration 270 nM)
Procedure, shortened: as §1

[14] = system: RXRa DBDmut IVT, anti-RXR (DBD mutation: RXRa K156A/R161A, NR concentration 90 nM)
Procedure, shortened: as §1

[15] = system: RXRa homodimer (NR concentration 180 nM)
Procedure, shortened: as §1

[16] = system: THRa:RXRa (NR concentration 90 nM, RXRa partner concentration 90 nM)
Procedure, shortened: as §1

[17] = system: THRa homodimer (NR concentration 90 nM)
Procedure, shortened: as §1

[18] = system: VDR homodimer (NR concentration 270 nM)
Procedure, shortened: as §1

Sequence	PBM binding z-score [1]	PBM binding z-score [2]	PBM binding z-score [3]	PBM binding z-score [4]	PBM binding z-score [5]	PBM binding z-score [6]	PBM binding z-score [7]	PBM binding z-score [8]	PBM binding z-score [9]	PBM binding z-score [10]	PBM binding z-score [11]	PBM binding z-score [12]	PBM binding z-score [13]	PBM binding z-score [14]	PBM binding z-score [15]	PBM binding z-score [16]	PBM binding z-score [17]	PBM binding z-score [18]
CCTAGTTGGTCAGGAGGTCACACAACGGATATGA	1.95	3.66	0.747	0.329	3.64	4.16	1.53	4.94	2.05	3.63	4.4	5.09	4.4	0.815	4.82	3.56	2.25	2.5
CCTTACGGGTCACGACGTTATAGCACGACGAGCG	3.85	4.92	0.866	0.177	1.83	3.57	0.0826	4.61	1.39	4.34	3.34	5.56	5.15	0.951	6.26	2.99	0.181	0.722
CCTACTGGGCCAAGGTCATTAATCAGTCAAAGCA	3.47	4.44	0.31	0.133	2.15	3.16	1.21	3.39	0.145	3.29	3.03	3.21	2.99	1.47	2.71	3.1	2.03	3.22
TCATCTAGGTAATACAGGTGAAAGTCGGCATCTA	4.07	4.08	1.3	1.36	0.913	0.275	0.512	0.694	1.29	0.575	0.692	0.578	0.298	1.24	0.959	1.07	0.275	0.373
TTACCAAGGTGAGCTGAGGTCGTTGATCCAACTC	1.28	2.17	-0.497	-0.723	-0.21	4.78	0.329	1.72	-1.01	1.93	1.78	1.24	1.11	0.206	1.53	4.79	1.88	2.5
CCTCGGAGGACAGAATGTCAGAGCTGTCCGCTTT	-0.17	-1.04	-1.38	-1.68	0.0941	-0.762	-0.458	-0.687	-0.242	0.241	-0.0927	-0.321	0.175	-0.282	-0.66	-0.251	-0.615	-0.654
TCATATCGGTAATACAGGTGAAAGTCGGCATCTA	2.51	1.96	1.47	0.852	1.2	0.46	0.585	0.605	1.17	0.527	0.531	0.354	0.441	1.09	0.783	0.59	0.42	0.435
CCTACTGGGCCTAGGTCATTGATCAGTCAAAGCA	-0.391	1.13	-1.99	-1.42	1.21	0.949	-0.0903	1.57	-0.574	1.94	2.06	2.02	1.46	-0.592	1.34	2.07	0.765	0.74
TTACCACGGTGAAAGGTCGTTGATGCACGCCTTG	0.591	3.21	0.23	0.773	1.78	2.43	0.446	2.56	0.421	1.94	1.77	2.34	1.01	0.51	3.04	1.69	0.129	1.53
CCTACTGCGCCAAAGGTCATTGATTCCAATGCTC	1.68	3.77	5.21	1.61	3.34	5.66	2.58	5.78	2.4	4.61	4.88	5.4	4.69	2.16	6.21	3.46	1.9	3.56
CCTACTGGGCCATTCAGAGCTCATTGATCATATG	4.75	3.12	-0.435	-0.6	-0.275	-0.612	-0.562	-0.258	-0.409	-0.143	-0.346	-0.434	-0.184	0.0203	-0.591	-0.578	-0.449	-0.387
CCTTACGGGTGAAGGTTATAGCACGGGTGGTACG	0.6	1.31	-0.607	-1.16	0.456	0.216	-0.0716	0.732	0.409	1.31	0.868	0.873	0.868	-1.61	1.23	0.509	0.0246	-0.283
TCATATAGGTAAAGGTGAAATTCGAACGATATGA	3.77	3.94	1.35	1.08	0.745	0.895	0.378	1.54	0.597	1.77	1.3	1.56	1.28	0.746	2.19	1.37	-0.553	-0.144
AGTCAAAGTTCTCTAGGTAACGTAAGATTCAGCT	1.68	2.51	0.928	0.591	0.225	0.000883	0.167	0.366	0.183	0.732	0.137	0.139	0.523	0.597	0.0862	0.903	0.459	0.273
